About 83,000 compounds went through this panel and 20% of them were active in at least one assay; those are over-represented in the sample as a whole.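 Testing used 96-well plates and a 48-hour single-concentration exposure. Example: -40 means 40% of the starting cells died.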 Active and inactive are the calls of the source.
Each compound was assayed on M14 melanoma (assay: NCI-60 one-dose screen, 48 h (100 = growth as untreated, 0 = no growth, -100 = all killed)). Conditions: 10 µM unless noted.
Description: Growth inhibition of the M14 human tumor cell line is measured as a screen for anti-cancer activity. Cells are grown in 96 well plates and exposed to the test compound for 48 hours. Compounds are tested at a single concentration, which is 10^-5 M for most compounds. The reported endpoint is percent growth (GI% or GIPRCNT), where numbers from 0 - 100% represent growth inhibition, and numbers from -100% - 0 represent cell death. For example, a value of 40 represents 60% growth inhibition. A value of 0 means no net growth occurred over the course of the experiment. A value of -40 indicates 40% of cells at the beginning of the experiment died by the end of the experiment. A value of -100 means all cells are dead at the end of the experiment.
NCI-60 Human Tumor Cell Lines Screen was performed using the standard one-dose NCI protocol, which is described in more detail at https://dtp.cancer.gov/discovery_development/nci-60/default.htm.
Compounds with GIPRCNT values below 10 were considered active. Activity score was based on GIPRCNT using the following formula: […]
Score is 0 for GIPRCNT values of 100 or above, 50 for GIPRCNT values of 0, and 100 for GIPRCNT values of -100.
With `COc1ccc(Cc2cnc(NC(=O)c3cc(C)oc3C)s2)cc1` the growth was 18.9% (inactive). `CCCCCN1C(=O)/C(=c2\sc3n(c2=O)C2C(NN=3)N(CC)C(=O)N2CC)c2ccccc21` (stereo not given) was tested, and the growth was -9.92% (active). `Cc1cc(C(=O)O)c(C)n1-c1cccc(C(=O)O)c1` was tested, and the growth was 90.9% (inactive). In the case of `Clc1ccc(/C=N\N=C\c2ccc(Cl)c(Cl)c2)cc1Cl`, the growth is reported as 88.6% (inactive). In the case of `CCCCNC(=O)Oc1ccc(/C(=C(/C)Cc2ccc(OC)cc2)c2ccc(OCCN3CCCC3)cc2)cc1`, the growth is reported as -64.6% (active). `O=[N+]([O-])c1cccc(-c2nc3cc4nc5ccccc5[nH]c4cc3n2)c1` was tested, and the growth was 103% (inactive). For `COc1ccc(/C=C/C(=O)c2cccc(OCCCCOc3cccc(C(=O)/C=C/c4ccc(OC)c(OC)c4)c3)c2)cc1OC`, the growth was 78.6% (inactive). `O=C1C(Cl)=C(NCCCCCCNC2=C(Cl)C(=O)c3ccccc3C2=O)C(=O)c2ccccc21` was tested, and the growth was 87.9% (inactive). With `CCN(C)S(=O)(=O)Nc1cccc(Nc2ncnc3cc(NC(=O)CCl)ccc23)c1Cl` the growth was 15.1% (inactive). With `CCCCCCC12CCC(=O)N1CCc1cncn12` (stereo not given) the growth was 113% (inactive). For `COc1cc(-c2csc(NC(=O)c3ccc(N4CCOCC4)c(C(F)(F)F)c3)n2)cc(OC)c1OC`, the growth was 12.9% (inactive). `COc1cc(C2CC(c3ccc(Nc4nc(Nc5ccc(Cl)cc5)nc(Nc5ccc(Cl)cc5)n4)cc3)=NN2C(C)=O)cc(OC)c1OC` (stereo not given) was tested, and the growth was 102% (inactive). In the case of `CCOC(=O)n1ccn(C)c1=S`, the growth is reported as 97% (inactive). `COc1ccc(CNc2c3ccccc3nc3ccccc23)cc1` was tested, and the growth was 37.1% (inactive). In the case of `Cc1ccc(-c2nc([P+](c3ccccc3)(c3ccccc3)c3ccccc3)c(S(=O)(=O)c3ccc(C)cc3)o2)cc1`, the growth is reported as 19.3% (inactive). With `CCOC(=O)c1ccc2c(c1)nc(-c1ccccc1)n2C1CCCCC1` the growth was 88.3% (inactive). For `COc1ccc(OC)c(-c2nc(SCC(=O)c3ccc(C#N)cc3)[nH]c(=O)c2C#N)c1`, the growth was 91.7% (inactive). With `Clc1ccc2c(NC3CCC(N4CCOCC4)CC3)ccnc2c1` (stereo not given) the growth was 84% (inactive). For `CCCCCCCCCCCCCCCCOCCCOP(=O)(O)C1CCCN(O)C1=O` (stereo not given), the growth was -3.96% (active). For `O=C(Nc1ccc(OS(=O)(=O)c2ccc(F)cc2)cc1)C1CCCCCC1`, the growth was 85.9% (inactive). For `N=C(N)c1ccc(-c2ccc(-c3ccccc3)o2)cc1`, the growth was -91.3% (active). `CCOC(=O)C1=C(c2ccccc2)N=C2SC=C(c3ccc(Cl)cc3)N2C1c1ccc(Br)cc1` (stereo not given) was tested, and the growth was 83.7% (inactive). `O=C(CSc1nc2sc3c(c2c(=O)n1-c1ccccc1)CCCCC3)N/N=C/c1cccc([N+](=O)[O-])c1` was tested, and the growth was 71.1% (inactive). For `O=C1NC(=C(Cl)Cl)/C(=N\S(=O)(=O)NCc2ccccc2)N1`, the growth was 94.3% (inactive). With `Cc1ccc(/C=C2\COc3ccc(O)cc3C2=O)cc1` the growth was 93.1% (inactive). `COC(=O)Nc1nc2ccc(S(=O)c3ccccc3)cc2[nH]1` (stereo not given) was tested, and the growth was 44.5% (inactive). For `CCOC(=O)c1cc2c(n1Cc1cc(OC)c(OC)c(OC)c1)-c1nc(N)sc1CCC2`, the growth was 25.6% (inactive). For `O=C(OC(CO)C(=O)NC12CC3CC(CC(C3)C1)C2)c1ccc(Cl)cc1` (stereo not given), the growth was 97.6% (inactive). For `O=C1c2ccccc2-c2c1c1c(=O)[nH]c3ccccc3c1n2Cc1ccccc1`, the growth was 84.2% (inactive). In the case of `O=C1/C=C/[C@@H](O)[C@@H]2C[C@@H](O)C[C@H]2/C=C/CCC[C@H](CCc2ccccc2)O1`, the growth is reported as 7.17% (active). For `NC(=O)CSc1oc(-c2ccccc2)nc1S(=O)(=O)c1ccc(Br)cc1`, the growth was 83.5% (inactive). `Clc1ccc2c(c1)C(c1c[nH]c3ccccc13)(c1c[nH]c3ccccc13)CCO2` was tested, and the growth was 69% (inactive). With `COc1cc(C2c3cc(OC(C)=O)c(OC)cc3CC3C(=O)OCC32)ccc1OC(C)=O` (stereo not given) the growth was 106% (inactive). In the case of `CCOC(=O)c1cc2c(n1C)-c1nc(NC(C)=O)sc1CCC2`, the growth is reported as 89.1% (inactive). With `CCN(CC)CCn1c2ccc(O)cc2c2sc3cc(O)ccc3c(=O)c21` the growth was 19.6% (inactive). With `C=C(C)[C@@H]1CCC[C@]2(COS(=O)(=O)c3ccc(C)cc3)CC[C@]3(C)[C@@H](CC[C@@H]4[C@@]5(C)CCCNC(C)(C)[C@@H]5CC[C@]43C)[C@@H]12` the growth was -20.6% (active). With `O=C(O)c1ccc(-n2cc(/C=N/Nc3ccccc3)c(-c3ccc(F)cc3F)n2)cc1` the growth was 41.8% (inactive). `O=C1Nc2ccccc2/C1=C/c1cccn1CCCCn1c2ccccc2c(=O)c2ccccc21` was tested, and the growth was 85.1% (inactive). `C1CCC([PH+](C2CCCCC2)C2CCCCC2[PH+](C2CCCCC2)C2CCCCC2)CC1.[Au].[CH-]1CCCCC1C1CCCC[N-]1` (stereo not given) was tested, and the growth was -41.3% (active). In the case of `CS(=O)(=O)Nc1cncc(-c2ccc3ncnc(Nc4cncc(Cl)c4)c3c2)c1`, the growth is reported as 93.1% (inactive).
